The results in this text go back to PubChem BioAssay (Tox21).

Values without a mark were called inactive. Records with an inconclusive call do not appear. Activity calls are given as the source filed them. Unless noted, the call rests on the fitted dose curve; in most records, active means well fitted curve in the direction sought with a large enough effect in the repeat runs; inconclusive means weak or mixed curves; inactive means no such curve, though single readings can be large; an effect the other way counts as inactive or inconclusive.

A short description of test [1]: qHTS assay for small molecules that induce genotoxicity in human embryonic kidney cells expressing luciferase-tagged ATAD5 (AID 651632). Further: nearly all actives have a fitted effect of over 15% in size. In outline: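 Test compounds were delivered by pin tool onto HEK293T reporter cells (2,000/well) expressing ATAD5 fused to luciferase. After 16 hr at 37C, 5% CO2, Amplite was added for 30 min at room temperature and luminescence was measured.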
A general note: Quantitative high-throughput screening tests each substance at several concentrations.

The nature of test [2]: qHTS assay for small molecule agonists of the p53 signaling pathway - cell viability (AID 651633; calls by dose curve;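 further: p53RE-bla HCT reporter cells with a stable beta-lactamase p53 reporter; series mostly up to about 83 µM; nearly all actives have a fitted effect of over 30% in size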). In outline: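 Viability counter-read: CellTiter-Glo luminescence (30 min, room temperature) in the same p53RE-bla plates. These plates had been exposed to compounds for 16 h at 37 C.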
Test [3] in a line: qHTS assay for small molecules that induce genotoxicity in human embryonic kidney cells expressing luciferase-tagged ATAD5 - cell viability (AID 651634; calls by dose curve; further: nearly all actives have a fitted effect of over 25% in size). In outline: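 Quantitative high-throughput format. HEK293T cells expressing ATAD5 fused to luciferase were plated at 2,000 cells/well and treated 15.5 hr with compound versus DMSO. Viability was determined by fluorescent live-cell protease substrate, 30 min at 37C.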

The nature of test [4]: qHTS assay for small molecule disruptors of the mitochondrial membrane potential - cell viability (AID 720634; calls by dose curve;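 further: human HepG2 liver cancer cells; series mostly up to about 83 µM; nearly all actives have a fitted effect of over 20% in size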). In outline: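 Same-well counter-screen: following the MMP dye addition, CellTiter-Glo was added to 1 hr compound-treated HepG2 cells and luminescence read after 30 min at room temperature.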
The nature of test [5]: qHTS assay for small molecule disruptors of the mitochondrial membrane potential (AID 720635). Further: potency means the concentration at half of the fitted maximal effect. In outline:
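Mitochondrial membrane potential tracked with Mito-MPS dye, red aggregates (ex 540/em 590 nm) against green monomers (ex 490/em 535 nm). Compound treatment 1 hr at 37C, dye 30 min in HepG2.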

Test [6] in a line: qHTS assay to test for compound auto fluorescence at 590 nm (red) in HepG2 cells (AID 720674). In outline:
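We screened compounds on adherent HepG2 cells, incubating them for an hour at 37 C in 5% CO2 before reading emission at 590 nm under 540 nm excitation; values reflect equivalence to Rose Bengal sodium fluorescence.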

Test [7] can be described thus: qHTS assay to test for compound auto fluorescence at 535 nm (green) in HepG2 cells (AID 720675).
A short description of test [8]: qHTS assay to test for compound auto fluorescence at 460 nm (blue) in HEK293 cells (AID 720678). In outline:
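Intrinsic compound fluorescence is recorded in live HEK293 cultures after overnight incubation at 37C, 5% CO2, using excitation 405 nm and emission 460 nm. Values are referenced to triamterene.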

Test [9] in a line: qHTS assay to test for compound auto fluorescence at 590 nm (red) in HEK293 cells (AID 720679). In outline:
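Red autofluorescence, HEK293 cells: 2,000 cells/well; attach 4-5 hr 37C; add 23 nL cpd or DMSO; incubate o/n 37C 5% CO2; read Ex540/Em590; Rose Bengal sodium reference.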
On the % scale 0 is the no-effect control and ±100 the full control effect.

In the case of `FC(F)(Cl)C(F)(Cl)Cl`, the Potency result in [1], in test [2], in test [3], in test [4], in test [5] and in [8] was “inactive” throughout. The result in test [6], in test [7] and in test [9] was inactive.
For `CCCCC(CC)COCCC#N` (stereo not drawn), the Potency result in test [1], in [2], in [3], in test [4], in [5] and in test [8] was “inactive” throughout. The compound was called inactive in [6], in [7] and in test [9].
For `CCN(CCCCOC(=O)c1ccc(OC)c(OC)c1)C(C)Cc1ccc(OC)cc1` (stereo not drawn), the Potency entry in [1], in test [2], in test [3], in test [4] and in test [5] was “inactive” throughout. Also, the fluorescence, relative to Rose Bengal in test [6] is 0.21% [at 18.6 µM]. Besides, in test [7], the fluorescence, % of fluorescein control is 0.0889% [at 18.6 µM]. Moreover, the fluorescence, % of triamterene in [8] is 0.0022% [at 18.6 µM]. The fluorescence, % of fluorescent control in [9] is -0.338% [at 18.6 µM].
Turning to `Cc1c(N=C=O)cccc1N=C=O`, the Potency result in [1], in [2], in [3], in test [4], in test [5] and in [8] was “inactive” throughout. For the same compound, the call in [6], in [7] and in [9] was inactive.
Regarding `CC(COc1ccccc1)NC(C)C(O)c1ccc(O)cc1` (stereo not drawn), the Potency entry in test [1], in [2], in test [3], in test [4] and in test [5] was “inactive” each time. Besides, the fluorescence, relative to Rose Bengal in test [6] is -0.283% [at 18.6 µM]. For the same compound, in [7], the fluorescence, % of fluorescein control is -0.086% [at 18.6 µM]. Also, the fluorescence, % of triamterene in [8] is -0.0294% [at 18.6 µM]. For the same compound, the fluorescence, % of fluorescent control in [9] is -0.22% [at 18.6 µM].
Consider `NC(=O)c1ccccc1`, for which the Potency result in test [1], in test [2], in test [3], in test [4], in test [5] and in test [8] was “inactive” throughout. The result in [6] and in [9] was inactive.
Consider `Nc1nc(Cl)nc2c1ncn2[C@H]1C[C@H](O)[C@@H](CO)O1`, for which the Potency result in test [1], in test [2], in test [3], in test [4], in test [5] and in test [8] was “inactive” each time. Moreover, the result in test [6], in [7] and in test [9] was inactive.
Regarding `CCCCCCCCCCCCSCCOCCO`, the Potency entry in test [1], in [2], in test [3], in test [4], in test [5] and in test [8] was “inactive” in each case. The compound was called inactive in test [6], in test [7] and in [9].
As for `CCCC1CCCC(=O)O1` (stereo not drawn), the Potency entry in test [1], in test [2], in test [3], in [4], in test [5] and in test [8] was “inactive” each time. Further, the call in [6], in test [7] and in [9] was inactive.
Take `CCC(C)C1N=C(C)C(C)S1` (stereo not drawn): the Potency result in test [1], in [2], in test [3], in test [4], in [5] and in [8] was “inactive” each time. In addition, the call in test [6], in test [7] and in test [9] was inactive.
Take `CNc1ccccc1`: the Potency result in [1], in [2], in [3], in [4], in test [5] and in [8] was “inactive” each time. Further, the compound was classed as inactive in [6] and in test [9].
With `O=C(Cl)c1ccc(F)c(Cl)c1`, the Potency result in [1], in [2], in [3], in test [4] and in test [8] was “inactive” each time. Besides, the call in test [6], in test [7] and in [9] was inactive.
In the case of `C=CC(=O)OCCCCCCCCCC`, the Potency entry in test [1], in [2], in test [3], in test [4], in [5] and in [8] was “inactive” each time. Further, the compound was classed as inactive in test [6], in test [7] and in test [9].
`O=C(O)CCc1nc2ccccc2[nH]1`: the Potency result in test [1], in test [2], in [3], in test [4], in test [5] and in test [8] was “inactive” in each case. Also, the outcome in [6], in [7] and in [9] was inactive.
As to `O=[N+]([O-])c1ccc(Cl)cc1Cl`, the Potency entry in test [1], in test [2], in test [3], in test [4], in test [5] and in test [8] was “inactive” throughout. Moreover, the compound was called inactive in test [6], in test [7] and in test [9].
As to `CC(=O)Oc1cccc2c1C(=O)c1c(OC(C)=O)cc(C(=O)O)cc1C2=O`, the Potency result in test [1], in test [2], in [3], in [4] and in test [8] was “inactive” throughout. Also, the Potency in test [5] is 13.3 µM (active). Besides, the compound was classed as inactive in [6], in test [7] and in [9].
For the compound `CCC(CC)C(=O)O`, the Potency entry in test [1], in test [2], in test [3], in test [4], in [5] and in test [8] was “inactive” in each case. In addition, the result in test [6] and in [9] was inactive.
As for `CC1(C)CC(=O)CC(C)(C)N1`, the Potency result in test [1], in test [2], in [3], in test [4], in [5] and in [8] was “inactive” each time. Moreover, the compound was called inactive in test [6], in test [7] and in [9].
For `CCCC(=O)OCCC(C)C`, the Potency result in test [1], in test [2], in [3], in test [4], in test [5] and in [8] was “inactive” in each case. Moreover, the compound was classed as inactive in test [6] and in test [9].
For the compound `Oc1ccc(Oc2ccccc2)cc1`, the Potency entry in [1], in test [2], in test [3], in test [4] and in test [8] was “inactive” each time. For the same compound, the Potency in test [5] was 20.6 µM (active). Further, the call in test [6], in test [7] and in test [9] was inactive.
Turning to `CC1=C(C)C(=O)C(C(CCCCCC(=O)O)c2ccccc2)=C(C)C1=O` (stereo not drawn), the Potency result in test [1], in test [2], in test [3], in [4], in test [5] and in [8] was “inactive” in each case. Also, the outcome in test [6], in [7] and in [9] was inactive.
For the compound `OCCOc1cccc(OCCO)c1`, the Potency entry in [1], in test [2], in test [3], in test [4], in test [5] and in [8] was “inactive” each time. In addition, the compound was classed as inactive in test [6], in test [7] and in test [9].
